PubChem BioAssay (NCATS)
Records with an inconclusive call do not appear. Calls of active or inactive are those of the source. Calls follow the shape of the dose curve; as a rule, active = well fitted curve in the direction sought with a large enough effect; inconclusive = small, poorly fitted or top-dose-only effect, or another doubt; inactive = no such curve, though single readings can be large; an effect the other way counts as inactive or inconclusive.

Legend:
[1] = tested on: CRL-7250; test: Cytotoxic Profiling of Annotated Libraries Using Quantitative High-Throughput Screening (AID 1296008); conditions: Five cell lines viability, CellTiter-Glo ATP luminescence, 48-72 h; max response: hits give low values; also: nearly all actives have a fitted effect of over 60% in size; as to max response: % is scaled to controls: 0 for no effect and ±100 for the full control effect
How it was run: (§1)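 Cytotoxicity was measured as CellTiter-Glo ATP luminescence, read after 10 min at room temperature. Compound treatment of the cells lasted 48 or 72 hr at 37 degrees Celsius in a qHTS format.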

[2] = tested on: HEK293; test: as above; conditions: Five cell lines viability, CellTiter-Glo ATP luminescence, 48-72 h; max response: hits give low values
How it was run: as §1

[3] = tested on: HaCat; test: as above; conditions: Five cell lines viability, CellTiter-Glo ATP luminescence, 48-72 h; max response: hits give low values
How it was run: as §1

[4] = tested on: KB-3-1; test: as above; conditions: Five cell lines viability, CellTiter-Glo ATP luminescence, 48-72 h; max response: hits give low values
How it was run: as §1

[5] = tested on: NIH3T3; test: as above; conditions: Five cell lines viability, CellTiter-Glo ATP luminescence, 48-72 h; max response: hits give low values
How it was run: as §1

[6] = tested on: HACAT; test: qHTS assay to identify novel small-molecules to repurpose for Merkel cell carcinoma treatment (AID 1296009); conditions: MCC and control cell lines, CellTiter-Glo viability, 72 h; at 44.8 µM (top of the series) unless noted; also: nearly all actives have a fitted effect of over 60% in size
How it was run: (§2)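 Cell viability measured by CellTiter-Glo following 72 hr compound treatment at 37 degree celsius, with NPC and MIPE libraries tested in 8- and 11-point concentration series.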

[7] = tested on: C33A; test: Primary qHTS to identify gynecologic anti-cancer compounds using libraries of approved drugs and bioactive compounds (AID 1345084); conditions: Gynecologic cancer cell panel viability, ATPlite luminescence, 48 h; series mostly up to 57.5 µM; also: % is scaled to controls: 0 for no effect and ±100 for the full control effect; nearly all actives have a fitted effect of over 55% in size
How it was run: (§3)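 Luminescence from the ATPlite ATP-monitoring reagent indicates viable cell number; lower signal means cytotoxicity. Cells received compound 16 h after seeding and were exposed for 48 h across five concentrations.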

[8] = tested on: CAOV3; test: as above; conditions: Gynecologic cancer cell panel viability, ATPlite luminescence, 48 h; series mostly up to 57.5 µM
How it was run: as §3

[9] = tested on: CASKI; test: as above; conditions: Gynecologic cancer cell panel viability, ATPlite luminescence, 48 h; series mostly up to 57.5 µM
How it was run: as §3

[10] = tested on: Es-2; test: as above; conditions: Gynecologic cancer cell panel viability, ATPlite luminescence, 48 h; series mostly up to 57.5 µM
How it was run: as §3

[11] = tested on: HeLa; test: as above; conditions: Gynecologic cancer cell panel viability, ATPlite luminescence, 48 h; series mostly up to 57.5 µM
How it was run: as §3

[12] = tested on: Hek293T; test: as above; conditions: Gynecologic cancer cell panel viability, ATPlite luminescence, 48 h, control line for the selectivity index; series mostly up to 57.5 µM
How it was run: as §3

[13] = tested on: JEG-3; test: as above; conditions: Gynecologic cancer cell panel viability, ATPlite luminescence, 48 h; series mostly up to 57.5 µM
How it was run: as §3

[14] = tested on: OV90; test: as above; conditions: Gynecologic cancer cell panel viability, ATPlite luminescence, 48 h; series mostly up to 57.5 µM
How it was run: as §3

[15] = tested on: PA-1; test: as above; conditions: Gynecologic cancer cell panel viability, ATPlite luminescence, 48 h; series mostly up to 57.5 µM
How it was run: as §3

[16] = tested on: NIH3T3; test: qHTS assay to identify novel small-molecules to repurpose for Merkel cell carcinoma treatment (AID 1296009); conditions: MCC and control cell lines, CellTiter-Glo viability, 72 h; at 44.8 µM (top of the series) unless noted; also: nearly all actives have a fitted effect of over 60% in size
How it was run: as §2

CC1=CC(=O)CC(C)(C)C1CCC(C)O[C@@H]1O[C@H](CO)[C@@H](O)[C@H](O)[C@H]1O (some centres not stated)
inactive: outcome [1] | max response [2] 3.44% | outcome [3] | max response [4] 5.09% | max response [5] 0.902% | outcome [6] | Potency [7] | Potency [8] | outcome [9] | Potency [10] | Potency [11] | Potency [12] | Potency [13] | Potency [14] | Potency [15]

N#Cc1cccc(-c2c[nH]c3ncnc(N4CCOCC4)c23)c1
inactive: outcome [1] | max response [2] -6.95% | outcome [3] | max response [4] -3.64% | outcome [5] | outcome [6] | outcome [16] | Potency [8] | outcome [9] | Potency [10] | Potency [11] | Potency [12] | Potency [13] | Potency [14] | Potency [15]

COc1cc(C2Oc3c(OC)cc(/C=C/C(=O)OC4CC(O)(C(=O)O)CC(O)C4O)cc3C2CO)ccc1O (configuration not stated)
inactive: max response [1] -7.61% | max response [2] 1.22% | outcome [3] | max response [4] 9.01% | outcome [5] | outcome [6] inactive [at 17.4 µM] | outcome [16] inactive [at 17.4 µM] | Potency [7] | outcome [9] | Potency [10] | Potency [11] | Potency [12] | Potency [13] | Potency [14] | Potency [15]

CC(=C\C(C)O)/C=C(\C)C(=O)CC1CC(CC(N)=O)CC(=O)O1 (configuration not stated)
inactive: outcome [1] | max response [2] 1.11% | outcome [3] | outcome [4] | outcome [5] | outcome [6] | outcome [16] | Potency [7] | outcome [9] | Potency [10] | Potency [11] | Potency [12] | Potency [13] | Potency [14] | Potency [15]

CO[C@H]1c2cc(C(C)C)c(O)c(O)c2[C@@]23CCCC(C)(C)C2[C@@H]1OC3=O (some centres not stated)
inactive: outcome [1] | max response [2] -7.48% | outcome [3] | outcome [4] | outcome [5] | outcome [6] | outcome [16] | Potency [7] | outcome [9] | Potency [10] | Potency [11] | Potency [12] | Potency [13] | Potency [14] | Potency [15]

C[C@]1(C2CCCC2)Cc2cc(OCC(=O)O)c(Cl)c(Cl)c2C1=O
inactive: max response [1] 3.09% | max response [2] 3.25% | outcome [3] | outcome [4] | max response [5] 4.03% | outcome [6] | Potency [7] | Potency [8] | outcome [9] | Potency [10] | Potency [11] | Potency [12] | Potency [13] | Potency [14] | Potency [15]

CC1(C)CC[C@]2(C(=O)O)CC[C@]3(C)C(=CCC4[C@@]5(C)CC[C@H](O)C(C)(C)C5CC[C@]43C)C2C1 (some centres not stated)
inactive: outcome [1] | max response [2] -9.46% | outcome [3] | max response [4] 2.08% | max response [5] -3.2% | outcome [6] inactive [at 17.4 µM] | Potency [7] | Potency [8] | outcome [9] | Potency [10] | Potency [11] | Potency [12] | Potency [13] | Potency [14]

O=C(O)C1(c2ccc(-c3ccc(Cl)c(Cl)c3)c(F)c2)CC1
inactive: max response [1] 2.78% | max response [2] -11.7% | outcome [3] | max response [4] -5.77% | outcome [5] | outcome [6] | outcome [16] | Potency [7] | outcome [9] | Potency [10] | Potency [11] | Potency [12] | Potency [13] | Potency [14] | Potency [15]

COC(=O)[C@]1(Cc2ccc(O)c(CC=C(C)C)c2)OC(=O)C(O)=C1c1ccc(O)cc1
inactive: max response [1] 1.22% | max response [2] 3.25% | outcome [3] | outcome [4] | max response [5] 0.954% | outcome [6] inactive [at 17.4 µM] | Potency [7] | Potency [8] | outcome [9] | Potency [10] | Potency [11] | Potency [12] | Potency [13] | Potency [14] | Potency [15]

COc1c(C)c(OCC=C(C)C)cc2c1CNC2=O
inactive: max response [1] -2.67% | max response [2] -5.13% | outcome [3] | max response [4] -3.05% | max response [5] -2.21% | outcome [6] | Potency [7] | Potency [8] | outcome [9] | Potency [10] | Potency [11] | Potency [12] | Potency [13] | Potency [14]

CC1=CC(=O)C2C(C)(C)CCC[C@]2(C)[C@H]1CC[C@H](C)CC(=O)O (some centres not stated)
inactive: max response [1] -2.16% | max response [2] -12.7% | outcome [3] | outcome [4] | outcome [5] | outcome [6] | outcome [16] | Potency [7] | outcome [9] | Potency [10] | Potency [11] | Potency [12] | Potency [13] | Potency [14] | Potency [15]

CC(C)=CCC[C@](C)(O[C@@H]1O[C@H](CO[C@@H]2O[C@@H](CO)[C@H](O)[C@H]2O)[C@@H](O)[C@H](O)[C@H]1O)[C@H]1CC[C@]2(C)[C@@H]1[C@H](O)C[C@@H]1[C@@]3(C)CC[C@H](O[C@@H]4O[C@H](CO)[C@@H](O)[C@H](O)[C@H]4O[C@@H]4O[C@H](CO)[C@@H](O)[C@H](O)[C@H]4O)C(C)(C)[C@@H]3CC[C@]12C
inactive: max response [1] 2.09% | max response [2] -3.56% | outcome [3] | outcome [4] | max response [5] -28.7% | outcome [6] inactive [at 17.4 µM] | Potency [7] | Potency [8] | outcome [9] | Potency [10] | Potency [11] | Potency [12] | Potency [13] | Potency [14]
